Records with an inconclusive call do not appear. Where a call stands in place of a potency, no number is given. Active and inactive are the calls of the source. Calls come from the whole dose curve; as a rule, active = well fitted activation curve with a large enough effect; inconclusive = small, poorly fitted or top-dose-only effect; inactive = no such curve, though single readings can be large or run the other way.
Potency is the fitted concentration of half-maximal effect.

The experiment can be described thus: qHTS Assay for Identifying a Potential Treatment of Ataxia-Telangiectasia: Secondary assay (no NCS) hit validation.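 Note: phosphorylated KAP1 signal as a proxy for ATM-like kinase activity.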 To be noted: A-T patient fibroblasts, AlphaLISA, no DNA damage added, 90 min; series mostly up to 76.9 µM. The method in brief: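 hTERT-immortalized A-T patient fibroblasts (F2112), 500 cells/well, exposed to compounds at up to 76.7 uM final without NCS at 37C. KAP-1 phosphorylation measured by AlphaLISA after lysis and 6 h detection at 25C.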
In general terms: qHTS replaces the single test concentration by a dilution series.
For the compound `Nc1nc2ccccc2cc1-c1cccs1`, the Potency entry was “inactive”.

Take `COc1cccc(C(=O)NOCc2ccc(C)cc2)c1OC`: the Potency entry was “inactive”.

As to `CCn1nc(C)c(/C=N/NC(=O)Cn2cncn2)c1C`, the Potency result is “inactive”.

With `CCOC(=O)Cc1csc(NC(=O)CSc2nnc(C(C)C)n2C)n1`, the Potency entry was “inactive”.

As for `CCOc1ccc(NC2=NCC(=O)N2Cc2cccs2)cc1`, the Potency result is “inactive”.

Regarding `COc1ccc(NS(=O)(=O)c2ccc(N3CC(O)=C(c4ccccc4)C3=N)cc2)cc1`, the Potency result was “inactive”.

As for `COC(=O)c1cccc2c1-c1ccccc1/C2=N\NC(N)=O`, the Potency entry is “inactive”.

With `O=C1C2C3C=CC(CC3)C2C(=O)N1c1cccc(Br)c1` (configuration not stated), the Potency entry was “inactive”.

`CC(C)(C)NC(=O)c1cccc2c1-c1ccccc1C2=O`: the Potency entry is “inactive”.

As to `COc1cc(/C=N/NC(=O)c2c(C)nc3ccc(Cl)cn23)cc(OC)c1OC`, the Potency was 3.68 µM (active).

As to `Cc1ccc(OC(=O)c2cc(C)nn2C(C)(C)C)cc1`, the Potency result was “inactive”.

Take `COc1ccc(CCNC2=NCCS2)cc1OC`: the Potency result was “inactive”.

Turning to `COc1ccc2c(c1)c(N=NC(N)=S)c(O)n2CC(=O)c1ccccc1`, the Potency result is “inactive”.

As for `O=C(CSc1nnc(CNC(=O)c2ccccc2)o1)NCCc1ccccc1`, the Potency result was “inactive”.

Take `COc1ccc(N(CCC#N)C(=O)/C(C#N)=C\c2cccs2)cc1`: the Potency result is “inactive”.

For the compound `CC12CCC(C(=O)NNc3ccc([N+](=O)[O-])cc3)(OC1=O)C2(C)C` (configuration not stated), the Potency result was “inactive”.

For the compound `CC(C)OP(=O)(OC(C)C)C(O)c1ccc(N(C)C)cc1` (configuration not stated), the Potency is 9.23 µM (active).

These data come from PubChem BioAssay AID493201 (National Center for Advancing Translational Sciences (NCATS), 2011).
